Only some compounds are listed: those with a hit (about 11% of all), similar ones and a draw of the others.
HPGD block: blocks human HPGD enzyme activity. P15428. purified HPGD, NADH fluorescence kinetic, PGE2 substrate. Potency, µM, for the others: at the highest dose activity change, negative = inhibition, actives largely listed as inhibitors. 150,000 compounds, 4.3% hits; also: potency is read from the fitted curve at half-maximal effect
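20 nM HPGD preincubated 15 min at room temperature with compound in 50 mM Tris-HCl pH 8, 0.01% Tween 20. Started with 1 mM NAD+ and 30 uM prostaglandin E2; NADH fluorescence (360/450 nm) read 5 times over 30-s intervals, last minus first.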
ALDH1A1 block: blocks purified human ALDH1A1 activity; Potency, µM (titrated, usually from 75.3 µM), for inactives: at the highest dose activity, negative = inhibition, usual class: inhibitors; 220,000 compounds, 7.3% hits; AID 1030; P00352; Purified ALDH1A1, NADH fluorescence, propionaldehyde substrate;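 also: potency is read from the fitted curve at half-maximal effect; plate controls were no enzyme wells and a reference inhibitor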
Target sequence (P00352 whole entry, looked up): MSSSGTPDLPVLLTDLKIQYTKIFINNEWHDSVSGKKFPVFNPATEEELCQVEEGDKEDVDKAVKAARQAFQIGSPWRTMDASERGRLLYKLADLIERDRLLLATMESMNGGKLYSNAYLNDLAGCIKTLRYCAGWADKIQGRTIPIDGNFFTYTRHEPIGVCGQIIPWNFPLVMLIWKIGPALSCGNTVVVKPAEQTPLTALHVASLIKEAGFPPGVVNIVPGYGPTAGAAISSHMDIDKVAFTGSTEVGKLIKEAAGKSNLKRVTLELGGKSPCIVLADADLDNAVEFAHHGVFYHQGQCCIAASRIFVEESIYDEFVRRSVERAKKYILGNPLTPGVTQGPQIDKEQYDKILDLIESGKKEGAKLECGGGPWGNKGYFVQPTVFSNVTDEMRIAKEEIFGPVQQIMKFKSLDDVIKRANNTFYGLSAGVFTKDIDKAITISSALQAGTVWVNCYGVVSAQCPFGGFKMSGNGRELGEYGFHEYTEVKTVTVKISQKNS
PNC inhibitor: perinucleolar compartment assembly inhibition; PC3M PTB-GFP, PNC prevalence imaging, 16 h; hits give low values; 140,000 compounds, 3.1% hits; activity change (PNC), negative = inhibition, % at 10 µM;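 active = readout at or below -70, meaning at least 70% loss of cells showing the perinucleolar compartment, a nuclear body marking cancer cells; inconclusive = readout between -30 and a set limit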;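 also: plate controls were DMSO wells for no effect and camptothecin positive control wells for full effect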
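Read-out is percentage of cells bearing a perinucleolar compartment, from automated 20x imaging of fixed, Hoechst-stained PC3M PTB-GFP cells. Cells were seeded 4 h, then exposed 16 h to compound (23 nl of library stock) in duplicate plates.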
Active calls of the source: *; ? = inconclusive; nt = no result given; [ ] = another dose, or the depositor's remark. Unless noted, calls follow the shape of the dose curve; as a rule, active = well fitted inhibition curve with a large enough effect (not every such curve was filed as active); inconclusive = small, poorly fitted or top-dose-only effect, or another doubt; inactive = no such curve, though single readings can be large or run the other way. Unless noted, % is scaled to controls: 0 for no effect and ±100 for the full control effect.

SMILES	HPGD block	ALDH1A1 block	PNC inhibitor
O=C(CSc1ccc(F)cc1)NC(=O)NCc1ccccc1	nt	-2%	nt
CCOC(=O)N1CCN(c2c(-c3ccc(C)c(C)c3)c(=O)c2=O)CC1	-15%	-11%	-100*
COc1ccc(-n2c(=O)cnc3cnc(N4CCN(C)CC4)nc32)cc1	nt	20%	nt
Cc1ccc(NC(=O)CSc2nnc(Cc3ccccc3)o2)c(C)c1	nt	-12%	nt
CCOC(=O)C1=C(C)Nc2nnnn2C1c1c[nH]c2ccccc12 (stereo not drawn)	-19%	-10%	1
CCOC(=O)c1sc2nc(CSc3ccccc3)nc(NCCN(C)C)c2c1C	nt	-8%	nt
O=C(c1ccc(-n2cccc2)cc1)N1CCOCC1	?	11%	-22
CCOC(=O)c1nn(-c2ccccc2C)c(=O)c2c(N)scc12	nt	9.5µM*	nt
Cc1cc(N(C)C)nc(SC(C)C)n1	-7%	5%	7
CCOc1ccc(C(=O)/C=C/c2ccc(SC)cc2)cc1	-26%	-3%	12
CCc1sc(C(=O)Nc2ccccc2N2CCOCC2)cc1C	nt	-1%	nt
O=C(Cc1ccccc1)N1CCCC1c1ccccc1 (stereo not drawn)	nt	9%	30
CN(C)C(=S)Nc1ccc2ccccc2c1	-6%	?	?
COc1cc(OC)cc(-c2nnc(SCC(=O)N3CCOCC3)o2)c1	0%	?	-2
CSc1ccc(CNC(C)(C)CO)cc1	nt	0%	nt
CCN(CC)C(=O)CSc1nc2ccc(NC(=O)CSc3nccn3C)cc2s1	32µM*	?	?
O=C(N/C(=C/c1cccs1)C(=O)N1CCOCC1)c1ccccc1	nt	-3%	nt
COc1ccc(NC(=S)NNC(=S)Nc2cccc(C(F)(F)F)c2)cc1	nt	0.45µM*	nt
C#CCCOC(=O)N1C2=NC(C(=O)OC)=C(C(=O)OC)[C@@H]3N(CC#CC)c4ccccc4[C@]23C[C@H]1C(=O)OC	-4%	7%[13.5 µM]	nt
O=C(c1ccco1)N1CCN(c2nnc(-c3ccccc3)c3ccccc23)CC1	-6%	25µM*	3
COc1ccccc1N(C)S(=O)(=O)c1ccc(C(=O)Nc2nc(C)cs2)cc1	nt	-3%	nt
Cc1ccc(/C(C#N)=C\c2cn(C)c3ccccc23)cc1	-5%	1%	-8
CCOC(=O)CN(Cc1sccc1C)C(=O)Nc1ccc(OCC)cc1	-1%	-3%	-3
N#Cc1cn(-c2ccccc2)nc1-c1ccco1	-13%	28µM*	-21
CCOC(=O)c1sc(=S)n(-c2ccccc2Cl)c1SC	18µM*	18µM*	10
SMILES	HPGD block	ALDH1A1 block	PNC inhibitor
CC1(C)O[C@@H]2C[C@H]3[C@H]4C[C@H](F)C5=CC(=O)C=C[C@@]5(C)[C@@H]4[C@H](O)C[C@]3(C)[C@]2(C(=O)CO)O1	-4%	-6%[20.9 µM]	nt
CCCCc1cc2c(cn1)=C(OC(=O)c1cccs1)C(C)(OC(=O)CC)C(=O)C=2 (stereo not drawn)	-8%	3.2µM*	nt
Cc1ccc(C(=O)OCc2nnc(-c3ccccc3)o2)o1	7.1µM*	-6%	19
CSc1ccccc1-n1nnnc1SCC(=O)Nc1cc(C)ccc1C	-2%	14µM*	11
CCOC(=O)C1CN(S(=O)(=O)c2cccc(C(F)(F)F)c2)c2cc(CC(=O)OC)ccc2O1 (stereo not drawn)	-25%	?	48
COCC(=O)N(Cc1cc2ccccc2[nH]c1=O)c1ccccc1OC	-15%	?	-20
CC1CC(=O)N(Cc2ccccc2)c2ccccc2N1C=O (stereo not drawn)	1%	3%	-7
C=C1C(=O)C=C2CN(C(=O)c3ccccc3)[C@@](Cc3ccc(OC)cc3)(C(=O)OC)[C@@H]12	7.1µM*	?	nt
CN(c1ccc(C(=O)O)cc1)S(=O)(=O)c1ccc(Cl)cc1	-6%	14%	10
COc1ccc(-c2nc3c(c4c2C[C@H](c2ccccc2)OC4)CN(C(=O)c2cc(I)ccc2F)CC3)c(C)c1	-2%	1.1µM*	nt
CCOC(=O)c1c(NC(=O)CSc2nnc(-c3ccncc3)n2Cc2ccco2)sc(C)c1C	-10%	?	?
CC(=O)Nc1ccc(S(=O)(=O)Nc2ccc(Cl)nn2)cc1	-12%	12%	15
Cc1nc(-c2ccccc2)sc1C(=O)/C=C/c1ccc(Cl)cc1	-11%	3.2µM*	29
C#CCn1c(=NC(=O)c2ccc(S(=O)(=O)N3CCc4ccccc4C3)cc2)sc2cc(S(N)(=O)=O)ccc21	?	?	-134*
COCCNC(=O)c1ccc(CS(=O)(=O)c2ccc(C)cc2)o1	-5%	6%	-19
COc1ccc(-c2csc(/C(C#N)=C(\O)CSc3nccn3C)n2)cc1OC	25µM*	8.9µM*	7
CCOc1ccccc1N(C(C)=O)S(=O)(=O)c1ccc(Cl)cc1	nt	2%	nt
CC(/C=N/NC(=O)CSc1n[nH]c(=O)[nH]c1=O)=C\c1ccccc1	nt	4%	nt
Cc1cccc(N2CCN(C(=O)c3ccccc3NC(=O)C3CC=CCC3C(=O)O)CC2)c1 (stereo not drawn)	-6%	4%	-3
C=C(C)C(O)/C=C/c1ccc(Br)cc1 (stereo not drawn)	-2%	5%	nt
O=C(/C=C/c1ccc(N2CCCCC2)c([N+](=O)[O-])c1)c1ccc(S(=O)(=O)N2CCCC2)cc1	-9%	4.5µM*	31
CCCCCCCC(O)CC(CC1CCCCC1)C(=O)NN (stereo not drawn)	-12%	?	?
COc1ccccc1C1(CC(=O)N2CCCCC2)CCOC(C(C)C)C1 (stereo not drawn)	25µM*	1%	-16
O=C(CSc1ncnc2ccccc12)c1ccco1	nt	11µM*	nt
CC(C)(C)c1nnc(NC(=O)CCn2cnc3ccccc3c2=O)s1	nt	-5%	nt
SMILES	HPGD block	ALDH1A1 block	PNC inhibitor
O=C(c1cccnc1)N1CCc2ccccc21	0%	1%	-4
Cc1ccc2c(c1)cc(C)c1nnc(SCC(=O)NCc3ccco3)n12	-21%	1%	16
CC1CCN(CCOc2ccc(Cl)c(Cl)c2)CC1	2%	4%	-19
CCOc1ccc2c(ccc(/C=C\c3cc(C)c4cccnc4c3O)[n+]2C)c1	-15%	2%[13.5 µM]	nt
CCOC(=O)N1CCC(=NNC(=O)COc2ccc(OC)cc2)CC1	-11%	?	13
CCN(C(=O)c1ccc2c(Cl)c3c(nc2c1)CCC3)c1cccc(C)c1	13µM*	?	16
CSc1nnc2c(n1)OC(C1CC=C(C)CC1)Nc1ccccc1-2 (stereo not drawn)	-12%	0%	20
S=c1[nH]nc(-c2ccc(Cl)cc2)n1Cc1ccccc1	?	11µM*	5
CCOc1ccc2nc(-c3cc(NC(C)=O)ccc3O)sc2c1	nt	-2%	nt
Cc1cccc(C(=O)Nc2scc(CC(C)C)c2C(=O)O)c1	16µM*	?	-98*
CCCCCOc1ccc(N2C(=O)CC(N(O)c3ccccc3)C2=O)cc1 (stereo not drawn)	-11%	?	11
CC(=O)c1sc(NC(=O)COc2c(C)cc(Cl)cc2C)nc1C	nt	4%	nt
C=CCn1c(SCC(=O)/C(C#N)=C(\C)N)nnc1C1CCCCC1	-6%	-7%	20
NC(=O)C1CCN(C2=C(Cl)C(=O)c3ccccc3C2=O)CC1	14µM*	?	-23
Cc1ccnc(NC(=O)c2cc(S(=O)(=O)N3CCCCC3)ccc2Cl)c1	-23%	?	10
CN(C)S(=O)(=O)c1cccc(NC(=O)c2ccc(N3CCOCC3)c([N+](=O)[O-])c2)c1	-17%	18µM*	-10
CCSc1nc2cc(OC)c(OC)cc2c(=O)n1CC	-13%	8.9µM*	7
COC(=O)NNC(=O)c1ccc(C(C)(C)C)cc1	-21%	10%	14

Screening data: PubChem BioAssay, National Center for Advancing Translational Sciences (NCATS)
